According to ChEMBL document CHEMBL3988442, “University of Dundee, Small-Polar-MMV Screening Library” (2021):
In all, about 69,000 compounds went through this assay and about 950 (1.4%) showed an effect of 50% or more. The sample as a whole holds a higher share of strong results than the screen did.

What follows are compounds tested on Mycobacterium tuberculosis (assay: Cornell M. t heat shock assay; also: in the data most compounds retested in dose-response had high values).
Format: functional, organism-based
Set-up: dose or concentration left out as unconfirmed

Row | SMILES | Percent Effect [%]
1 | Cc1nn(C)cc1S(=O)(=O)NCC(c1ccccc1)N1CCCCCC1.Cl (configuration not stated) | -15.55
2 | c1ccc(-c2cc(CN3CCCC(Cn4cncn4)C3)on2)cc1 (configuration not stated) | -1.952
3 | CCn1nc(C)c(-c2cncn2Cc2ccccc2CN(C)C)c1C.Cl | 2.066
4 | NC(=O)C(NC(=O)c1ccc(NC2CC2)nc1)c1ccccc1 (configuration not stated) | -7.076
5 | COc1ccncc1NCc1ccsc1 | -12.4
6 | CCc1cccc2c(CC(=O)N(C)CCN(C)C)c(C)[nH]c12.O=C(O)CC(O)(CC(=O)O)C(=O)O | 1.394
7 | CN(C)C(=O)CC1CC2(CCN(CC3CC3)CC2)c2cc(F)ccc21.O=C(O)C(F)(F)F (configuration not stated) | -15.82
8 | CSc1ncccc1C(=O)N1CCC2(CC1)OCCCC2O (configuration not stated) | 9.306
9 | CC(C)n1c2ccccc2c2c1cc(C(=O)NCCO)n2C(=O)N(C)C | 20.51
10 | Cc1cnc(NC(=O)c2cccc(CN(C)Cc3snnc3C)c2)s1 | 9.507
11 | CCc1ccc(CN2CCCCC2c2n[nH]cc2-c2cc(C)no2)cc1.Cl (configuration not stated) | 16.34
12 | Cc1ccc(CN2CC[C@H](c3nnc(COc4ccc(F)cc4)o3)C2)o1 | 102.2
13 | CNC(=O)C1CNCCN1C(=O)c1ccc(C(F)(F)F)nc1C.Cl (configuration not stated) | 13.87
14 | O=C(O)C(F)(F)F.O=C(O)C(F)(F)F.O=C1CO[C@@H]2CN(Cc3ccsc3)C[C@H]2N1Cc1ccncc1 | 1.203
15 | O=C(NC[C@]12COC[C@H]1CN(Cc1ccncc1)C2)c1ccco1.O=C(O)C(F)(F)F.O=C(O)C(F)(F)F | -3.617
16 | CC(=O)N1CCCC1c1nnn2cc(Nc3ccccc3)ccc12.O=C(O)C(F)(F)F (configuration not stated) | 86.99
17 | O=C1c2cnc(N3CCCC3)nc2CN1C1CCS(=O)(=O)C1 (configuration not stated) | 9.039
18 | CCCNC(=O)CCC(=O)N1CCC(c2noc3cc(F)ccc23)CC1 | 9.612
19 | CN1Cc2ccccc2N(CC(O)C(F)(F)F)CCC1=O (configuration not stated) | 42.32

Row | SMILES | Percent Effect [%]
20 | O=C(O)C(F)(F)F.c1cnc(N2CCO[C@H]3CN(CC4CCC4)C[C@H]32)cn1 | 6.326
21 | CCOCC1CN(Cc2ccccn2)Cc2nn(CC3CC3)cc21.O=C(O)C(F)(F)F.O=C(O)C(F)(F)F (configuration not stated) | -24.37
22 | Cc1noc(NC(=O)c2cccc(Br)c2)n1 | 106.8
23 | Cc1cc(C(F)(F)F)nc(CCNC(C)Cn2ccnc2)n1 (configuration not stated) | 103.9
24 | CN1C(=O)C(c2ccccc2)CC12CCN(CCO)CC2.O=C(O)C(F)(F)F (configuration not stated) | -21.97
25 | COc1cc(CN2CCn3c(CO)nnc3C2)ccc1OC(C)C.O=C(O)CC(O)(CC(=O)O)C(=O)O | -10.49
26 | CCOC(=O)[C@]12CCCN(Cc3cccs3)C[C@H]1CN(CC(C)C)C2.O=C(O)C(F)(F)F.O=C(O)C(F)(F)F | 26.18
27 | Cc1nnc(CN(C)C2CCN(Cc3nc4ccccc4n3C)C2)o1 (configuration not stated) | 28.12
28 | Cc1cnc(Nc2nccnc2C2CCN(C)CC2)s1 | 16.42
29 | CC(OCC1CC1)C(=O)Nc1ccn(Cc2ccccc2)n1 (configuration not stated) | -11.4
30 | Fc1ccccc1-c1nc(CNCCn2cccn2)cs1 | 20.44
31 | Cc1ccc(CCNC(=O)c2cccnc2)o1 | 80.23
32 | O=C(O)C(F)(F)F.O=C(O)C(F)(F)F.O=C(O)C(F)(F)F.c1cncc(CN2CCC3(COCCN(C4CCOCC4)C3)C2)c1 (configuration not stated) | -18.23
33 | CNC(=O)[C@H]1C[C@@H]2CN(Cc3csc(C)n3)C[C@@H]2N1S(C)(=O)=O.O=C(O)C(F)(F)F | 2.273
34 | CC(NC(=O)NCCCN1CCCC1)c1nncn1C (configuration not stated) | -5.961
35 | CC(=O)N1N=C(c2ccccc2)OC1C(=O)NCCc1ccc(O)cc1 (configuration not stated) | 53.53
36 | NCC1CN(c2nc(-c3ccccc3)nc3c2CCNCC3)CCO1 (configuration not stated) | 43.48
37 | Cc1cn2c(n1)C(CNCc1ccc(C)s1)CCC2 (configuration not stated) | -22.18
38 | CC(=O)N1[C@H](Cn2cncn2)C[C@@H]2CN(S(C)(=O)=O)CC[C@@H]21 | -11.62

Row | SMILES | Percent Effect [%]
39 | Cl.Fc1ccccc1CNc1ccnc(C2CCNCC2)c1 | -7.114
40 | CC[C@H]1CN2CC[C@H]1C[C@@H]2CNC(=O)Nc1cc(OC)cc(OC)c1 | 76.55
41 | Cc1noc(C)c1CN(C)C(C)c1cccs1 (configuration not stated) | 7.19
42 | NCCc1nc(N(Cc2nccs2)C2CC2)c2ccccc2n1 | -17.4
43 | CNC(=O)C1(C)CN(Cc2cn(C)c3ccc(F)cc23)CCO1 (configuration not stated) | 39.76
44 | COCCCNC(=O)c1cn(C(C)(C)C)c2ncccc12 | 50.28
45 | O=C(O)C(F)(F)F.O=c1cc(CNS(=O)(=O)C2CC2)nc2n1CCCN(CC1CC1)C2 | 21.63
46 | CC1CCC(N2Cc3nc(N)ncc3C2=O)CC1 (configuration not stated) | 7.341
47 | COCc1cccc(S(=O)(=O)Nc2ncc(C)s2)c1 | 15.26
48 | Br.O=C(CN(C1=NCCCC1)c1ccccc1)c1ccc(OC(F)F)cc1 | 95.91
49 | Cc1cnn(CC2CCCN2Cc2nnc(C3CC3)n2C)c1 (configuration not stated) | 10.04
50 | O=C(O)C(F)(F)F.O=C(c1ccc(F)cc1)N1CCC2(CCCN2CC2CC2)CC1 | -17.36
51 | COc1cc(Cl)cc(CN2CCCC(N3CCCC3)C2)c1OC (configuration not stated) | 98.75
52 | CCN(CC)c1ncnc2c1CCN(C(=O)Cc1ccccn1)CC2.O=C(O)C(F)(F)F.O=C(O)C(F)(F)F | -18.08
53 | CC(C)Cn1cncc1CNC(=O)c1cccc(CC2CCNCC2)c1 | -17.32
54 | CNc1cc(C2CN(Cc3scnc3C)CCO2)nc(C)n1 (configuration not stated) | 67.88
55 | O=c1cc(CN2C[C@H]3CC[C@@H]2CN(Cc2ccccc2)C3)[nH]c(=O)[nH]1 | -10.28
56 | CC(=O)Nc1cc(C2CC2)nn1-c1nc(C)c(C)c(=O)[nH]1 | 27.84
57 | O=C(O)C(F)(F)F.O=C(O)C(F)(F)F.O=C1CC(c2ccncc2)C2(CCN(CC3CC3)CC2)N1 (configuration not stated) | -16.85
